Test results as given in PubChem BioAssay (NCATS).
The source made the active and inactive calls. Calls come from the whole dose curve.

target: Glucocorticoid receptor (Homo sapiens) (UniProt P04150); test: GR-EFC Redistribution (AID 451); settings: CHO-K1 GR-EFC translocation, beta-gal luminescence, 2 h
Procedure, shortened: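 CHO-K1 cells expressing nuclear EA and GR-ED fragments of b-gal; compounds titrated up to 46 uM final, 2 h at 37 C. GR nuclear translocation read as complemented b-gal luminescence after 1 h RT detection.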
Potency is the fitted concentration of half-maximal effect.

Glucocorticoid receptor (Homo sapiens), sequence (P04150 whole entry, looked up, the tested form may be a part): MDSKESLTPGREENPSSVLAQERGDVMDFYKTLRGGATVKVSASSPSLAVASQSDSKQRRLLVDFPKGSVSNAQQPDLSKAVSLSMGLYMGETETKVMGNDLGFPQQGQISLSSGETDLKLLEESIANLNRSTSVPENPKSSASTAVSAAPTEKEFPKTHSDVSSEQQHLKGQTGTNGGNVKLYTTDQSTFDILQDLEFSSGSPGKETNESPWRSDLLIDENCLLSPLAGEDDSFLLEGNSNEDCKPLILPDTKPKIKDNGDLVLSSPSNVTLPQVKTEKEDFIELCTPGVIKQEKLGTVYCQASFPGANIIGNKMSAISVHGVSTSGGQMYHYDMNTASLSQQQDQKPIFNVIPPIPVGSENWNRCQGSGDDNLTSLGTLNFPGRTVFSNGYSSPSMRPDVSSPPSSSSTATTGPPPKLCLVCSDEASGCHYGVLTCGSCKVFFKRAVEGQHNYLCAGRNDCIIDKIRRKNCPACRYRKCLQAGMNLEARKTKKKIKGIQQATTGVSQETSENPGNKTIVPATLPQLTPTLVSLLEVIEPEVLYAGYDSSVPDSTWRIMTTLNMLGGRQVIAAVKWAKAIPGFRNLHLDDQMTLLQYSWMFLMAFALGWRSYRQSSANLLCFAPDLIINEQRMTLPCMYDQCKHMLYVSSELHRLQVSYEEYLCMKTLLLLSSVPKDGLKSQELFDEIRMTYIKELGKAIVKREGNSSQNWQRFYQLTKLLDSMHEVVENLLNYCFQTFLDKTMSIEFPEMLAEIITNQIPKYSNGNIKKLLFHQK

Potency, inactive:
O=C(O)[C@H]1CC=CC[C@@H]1C(=O)Nc1cccc(O)c1 > 9.22 µM, O[C@@H](c1cc([C@@]23C[C@H]4CC[C@@H]2C[C@H](C4)C3)nc2c(Cl)cc(Cl)cc12)[C@@H]1CCCCN1 > 9.22 µM, CCOC(=O)c1cnc(N(C)C)nc1SC(=N)N > 9.22 µM, OC[C@@H]1O[C@H](n2cnc3c(/C=C(\O)c4ccccc4)ncnc32)[C@H](O)[C@@H]1O > 9.22 µM, Cc1nc2ccccc2nc1-c1ccc(N=[N+]([O-])c2ccc(-c3nc4ccccc4nc3C)cc2)cc1 > 9.22 µM, O=C1[C@@H]2[C@@H](C(=O)N1c1ccc(OCc3ccccc3)cc1)[C@@H]1c3ccccc3[C@@H]2[n+]2ccccc21 > 9.22 µM, Cc1ccc(C2=C(Cl)C(=O)C(c3ccc(C)cc3)=C(Cl)C2=O)cc1 > 9.22 µM, C[C@@]12CC[C@@H]3[C@H](CCC4=CC(=O)CC[C@]43C)[C@@H]1CC[C@@H]2C(=O)Cn1cnc2c(=S)nc[nH]c21 > 9.22 µM, Cc1ncn(-c2ccccc2O)c1C > 9.22 µM, O=[N+]([O-])c1ccc(CSCc2ccc(Cl)cc2)cc1 > 9.22 µM, O=C(O)CCNc1ncnc2nc[nH]c12 > 9.22 µM, COc1ccc(Cc2ccccc2C(=O)O)c2ccccc12 > 9.22 µM, O[C@@H](c1cc(C(F)(F)F)nc2c(Cl)cc(Cl)cc12)[C@@H]1CCCCN1 > 9.22 µM
